The campaign covered roughly 340,000 compounds. About 1,300 (0.38%) were called active. The sample as a whole holds a higher share of actives than the screen did. A number with no mark means an inactive call.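 Rule for the calls: active = maximum activity change below -70%; inconclusive = maximum activity change between -70% and -50%; inactive = maximum activity change above -50%.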
What follows are molecules tested against Voltage-gated inwardly rectifying potassium channel KCNH2 (Homo sapiens) (UniProt Q12809) (assay: qHTS for Inhibitors of KCHN2 3.1: Wildtype qHTS). Conditions: U2OS, BacMam KCNH2, thallium flux FluxOr; at 1.84 µM; active compounds read low.
Voltage-gated inwardly rectifying potassium channel KCNH2 (Homo sapiens), sequence (Q12809 whole entry, looked up, canonical isoform): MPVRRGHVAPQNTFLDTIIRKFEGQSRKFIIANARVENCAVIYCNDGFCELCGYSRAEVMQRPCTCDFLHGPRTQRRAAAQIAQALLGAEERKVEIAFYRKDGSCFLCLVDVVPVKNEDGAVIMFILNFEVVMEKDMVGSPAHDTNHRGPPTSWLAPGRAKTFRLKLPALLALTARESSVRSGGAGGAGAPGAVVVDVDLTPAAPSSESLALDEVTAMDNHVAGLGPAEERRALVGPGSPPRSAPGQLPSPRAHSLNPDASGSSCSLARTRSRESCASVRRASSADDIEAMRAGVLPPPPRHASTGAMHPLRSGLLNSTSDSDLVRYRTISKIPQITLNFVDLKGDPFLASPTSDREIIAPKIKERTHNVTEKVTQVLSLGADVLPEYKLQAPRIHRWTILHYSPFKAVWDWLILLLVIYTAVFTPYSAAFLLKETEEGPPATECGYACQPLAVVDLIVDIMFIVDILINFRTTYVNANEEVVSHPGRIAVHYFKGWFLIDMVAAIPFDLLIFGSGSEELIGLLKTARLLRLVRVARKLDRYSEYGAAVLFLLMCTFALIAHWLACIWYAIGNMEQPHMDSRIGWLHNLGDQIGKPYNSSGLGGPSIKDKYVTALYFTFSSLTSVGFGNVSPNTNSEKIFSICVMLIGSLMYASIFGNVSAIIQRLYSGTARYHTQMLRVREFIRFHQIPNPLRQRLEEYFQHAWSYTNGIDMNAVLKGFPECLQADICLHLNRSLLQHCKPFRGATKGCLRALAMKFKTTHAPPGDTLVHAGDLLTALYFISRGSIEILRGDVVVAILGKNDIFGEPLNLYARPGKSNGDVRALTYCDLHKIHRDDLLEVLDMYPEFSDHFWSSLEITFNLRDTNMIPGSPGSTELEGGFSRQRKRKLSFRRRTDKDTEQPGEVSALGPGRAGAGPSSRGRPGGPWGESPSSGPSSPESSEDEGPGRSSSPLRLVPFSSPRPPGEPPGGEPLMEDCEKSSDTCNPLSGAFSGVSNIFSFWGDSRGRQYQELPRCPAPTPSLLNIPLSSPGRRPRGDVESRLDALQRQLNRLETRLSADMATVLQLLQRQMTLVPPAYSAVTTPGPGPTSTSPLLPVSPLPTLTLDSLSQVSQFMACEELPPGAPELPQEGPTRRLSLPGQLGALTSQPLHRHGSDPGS
Excerpt: Many antipsychotic drugs that inhibit the neurotransmitter dopamine also bind to hERG1 channel which might help explain their antipsychotic activity but also produces cardiac side effects. The discovery of the novel KCNH2 3.1 isoform offers a potential new target for the development of antipsychotic drugs without cardiac side effects. This proposal will use a high throughput thallium flux assay developed for KCNH2 to screen compounds that modulate the activity of KCNH2 3.1. The wild type KCNH2 channel will also be screened in parallel to help define the selective modulators of this KCNH2 3.1 potassium channel. The resulting compounds will be validated in electrophysiology experiments. The availability of animal models will allow future testing in vivo for effects on memory and other aspects of animal physiology linked with psychosis. NIH Chemical Genomics Center [NCGC] NIH Molecular Libraries Probe Centers Network [MLPCN] MLPCN Grant: MH096539 Assay Submitter (PI): James Barrow, Johns Hopkins University, Lieber Institute for Brain Development
U2OS cells were resuspended in cell media containing 10% fetal calf serum (FCS) at a concentration of 2 million cells / mL. The solution was treated with the Wild-type virus at 2.03 x 10^8 / mL and allowed to incubate at room temperature in the dark. After 4 hours of incubation, DMEM + 10% fetal bovine serum (FBS) was added to the cell solution. Three microliter was then dispensed into a 1536 tissue culture treated black assay plates which were incubated overnight at 37 C. Two microliter of loading buffer (HBSS + HEPES + Red40 dye quencher + FluxOr dye) was added and the assay plates were incubated for 45 min at room temperature in the dark. […] A stimulation buffer was added to the plate and the second kinetic read (2 min) was obtained. The rate constant was calculated from the kinetic reads and normalized to the positive and negative DMSO controls.
For `CC(C)c1cc(C(=O)NC2CCCCCC2)c2ccccc2n1`, the activity change was 1.65%. Molecule `CCOC(=O)c1ccccc1CN1C(=O)c2ccccc2S1(=O)=O` has an activity change of -3.26%. `N#Cc1ccc(CN2CCN(CC(=O)Nc3ccccc3C(=O)NC3CC3)CC2)cc1` was tested, and the activity change was -89.2% (active). Molecule `CCOC(=O)N1CCN(CCC(=O)Nc2ccccc2)CC1` has an activity change of 9.24%. `CCOC(=O)c1ccccc1OC(=O)Oc1ccccc1C(=O)OCC` was tested, and the activity change was -141% (active). Molecule `Cc1ccc(NC(=O)c2ccco2)cc1` has an activity change of -2.95%. `O=S(=O)(c1cccc(C(F)(F)F)c1)N1c2ccccc2-n2cccc2C1c1cccnc1` (stereo not drawn) gave an activity change of -12.2%. `COc1cccc(CC2(CO)CCCN(CC3=Cc4cc(OC)ccc4OC3)C2)c1` (stereo not drawn) gave an activity change of 8.29%. `O=C(CSc1nnc(-c2cccnc2)n1Cc1ccco1)c1ccc(Cl)c(Cl)c1` gave an activity change of 1.21%. `O=C(c1ccc(Cl)c([N+](=O)[O-])c1)N1CCN(c2ccccc2)CC1` showed an activity change of 9.59%. `COC(=O)C[C@H]1C[C@@H]2c3cc(N(C)C)ccc3O[C@@H]2[C@H](CO)O1` gave an activity change of -11.4%. `Cc1cc(=O)c2ccc(NC(=O)c3ccccc3)cc2[nH]1` showed an activity change of 13.6%. For `Cn1c(CCN2CCN(c3ccccn3)CC2)nc2cc(NS(=O)(=O)c3ccc(F)cc3)ccc21`, the activity change was -20.6%. For `O=C(NCCc1ccccc1)/C(=C\c1ccc([N+](=O)[O-])cc1)NC(=O)c1ccccc1`, the activity change was 23.3%. In the case of `CO/N=C/c1ccc(N2CCN(C(=O)c3cccc(Cl)c3)CC2)c([N+](=O)[O-])c1`, the activity change was -11.9%. With `Cc1cc(NC(=O)[C@H](C)NC(=O)c2ccco2)ccc1Br` the activity change was -4.82%. Molecule `O=C(c1ccc(CS(=O)Cc2ccccc2Cl)o1)N1CCN(c2ccccc2)CC1` (stereo not drawn) has an activity change of 7.11%. With `COc1ccc(NC(=O)C[C@H]2C(=O)N(CCc3ccccc3)C[C@@H]2C)cc1` the activity change was -25.6%. `CCCS(=O)(=O)N1CCC(CCOc2ccccc2)(C(=O)OCC)CC1` gave an activity change of 9.17%. For `COC(=O)C(Cc1c[nH]c2ccccc12)NC(=O)CCNC(=O)c1ccco1` (stereo not drawn), the activity change was 0.0904%. In the case of `Clc1ccc(-c2cc(-c3ccccn3)on2)c(Cl)c1`, the activity change was -93.1% (active). With `COc1cc(NC(=O)C2=C(C)OCCS2)c(Cl)cc1C(=O)NCCCN1CCCC(C)C1` (stereo not drawn) the activity change was 15%. `COc1cccc(NC(=O)N2CCC(NC(=O)C(Cc3cccc(C)c3)NC(C)=O)CC2)c1` (stereo not drawn) was tested, and the activity change was -205% (active). In the case of `O=C(Nc1ccnn1C1CCN(C/C=C/c2ccc(F)cc2)CC1)C1CCCC1`, the activity change was -105% (active). Molecule `Fc1ccc2[nH]c3c(N4CCN(Cc5ccc6c(c5)OCO6)CC4)ncnc3c2c1` has an activity change of 22.8%. In the case of `O=C(Nc1cccn(Cc2c(Cl)cccc2Cl)c1=O)c1ccc(Cl)cc1`, the activity change was -350% (active). `CCCOc1cccc(C(=O)Nc2nnn(CCC)n2)c1` was tested, and the activity change was -113% (active). With `CCOC(=O)C1(CCOc2ccccc2)CCN(Cc2cc(OC)cc(OC)c2)CC1` the activity change was -109% (active). `N#CC1(Nc2ccc3c4c(cccc24)CC3)CCCCC1` showed an activity change of -12.6%. In the case of `c1ccc(C2c3[nH]c4ccccc4c3CCN2Cc2cccn2-c2cccnc2)nc1` (stereo not drawn), the activity change was 5.67%. For `COc1ccc(C(=O)Nc2sc(C)c(C)c2CN2CCOCC2)cc1`, the activity change was -3.94%. With `O=C(COC(=O)Cc1ccc(Cl)cc1Cl)NCc1ccco1` the activity change was 5.01%. For `CCC(=O)N1CCN(c2ccccc2NC(=O)COc2cccc(C)c2C)CC1`, the activity change was -214% (active). `Cc1cc(NC(=O)c2ccco2)c(=O)n(Cc2c(F)cccc2Cl)c1` was tested, and the activity change was -11.4%. With `C[C@@H]1Cn2cnc(C(=O)Nc3ccc(CNC(=O)OC(C)(C)C)cc3)c2C(=O)N1` the activity change was 1.51%. `COc1ccc2c(Cl)c(C(=O)NCc3ccco3)sc2c1` was tested, and the activity change was -70.1% (active). Molecule `CC1CN(C(=O)CCC(=O)NC2CCN(Cc3ccccc3)CC2)c2ccccc2O1` (stereo not drawn) has an activity change of 16.1%. Work on `C#CCN(C[C@@H]1[C@@H](OC(=O)NC2CC2)[C@@H](OC(=O)NC2CC2)Cn2c(=O)ccc(=O)n21)S(=O)(=O)c1ccc(C)cc1` yielded an activity change of 2.34%. `COc1ccc(C(=O)NC2CC2)cc1OC1CCN(Cc2cnn(C)c2)CC1` gave an activity change of -9.12%. Work on `CSc1ncc(C(=O)NCCCc2ccccc2)c(C)n1` yielded an activity change of 11.2%. `O=C1CN(C(=O)COC(=O)c2cnc(Cl)c(Cl)c2)c2ccccc2N1` was tested, and the activity change was 8.42%. With `CCOC(=O)c1ccc2c(c1)nc(C)n2CC` the activity change was 12.4%. `O=C(NCCOc1ccccc1)N1[C@H]2CC[C@@H]1C=C(c1ccc(F)cc1OCc1ccccc1)C2` was tested, and the activity change was 2.38%. For `Cc1cc(C)c2nc(N(CCN(C)C)C(=O)/C=C/c3cccs3)sc2c1`, the activity change was -136% (active). With `Cc1ccc(C(=O)N[C@H](C(=O)N2CCN(c3ncccn3)CC2)C(C)C)cc1` the activity change was 1.07%. Molecule `CC(C)CC(=O)NC(=S)Nc1cc(C(=O)O)ccc1Cl` has an activity change of -19.3%. Work on `C=CCNC(=S)N1CCc2[nH]c3ccccc3c2C1` yielded an activity change of 1.48%. In the case of `CCc1cc(C(=O)c2ccc(OC)cc2)c(NC(=O)CN2CCN(C)CC2)s1`, the activity change was -79.3% (active). With `CCC(CC)C(=O)Nc1ccc(S(=O)(=O)Nc2nccs2)cc1` the activity change was 0.976%. In the case of `CC(OC(=O)c1cccnc1Cl)C(=O)NC1CCCCC1` (stereo not drawn), the activity change was 10.4%. In the case of `O=C(C[C@H]1C[C@@H]2c3cc(NC(=O)C4CCC4)ccc3O[C@@H]2[C@H](CO)O1)NC1CCCCC1`, the activity change was -22.6%. In the case of `COc1ccc(C=C2CCC3C(CCCC34OCCO4)C2=O)cc1` (stereo not drawn), the activity change was 7.34%. In the case of `Cc1ccc(S(=O)(=O)N2C[C@@H](C)[C@]3(C2)[C@H](O)[C@H](OC(=O)NCc2ccccc2)C[C@H]2C(=O)N(c4ccccc4)C(=O)[C@H]23)cc1`, the activity change was -2.73%. Molecule `CC(CN1CCC(n2nccc2NC(=O)C2CCCC2)CC1)c1ccccc1` (stereo not drawn) has an activity change of 15.8%. In the case of `CCC(c1nnnn1C1CCCC1)N(Cc1cccs1)Cc1cc2cccc(C)c2[nH]c1=O` (stereo not drawn), the activity change was -3.98%. `O=C(COc1ccc(Cl)cc1Cl)N/N=C/c1ccccn1` was tested, and the activity change was -7.76%. With `CCOc1ccc(NC(=O)N2CCN(CC)CC2)cc1` the activity change was 0.628%. `Cc1ccc(S(=O)(=O)N2C[C@]3(O)C[C@@H]4C(=O)N(c5ccccc5)C(=O)[C@@H]4C[C@]3(OC(=O)NC3CC3)C2)cc1` showed an activity change of -7.72%.

— PubChem BioAssay AID720551 (National Center for Advancing Translational Sciences (NCATS), 2013)
% is set by controls: 0 for no effect and ±100 for the full control effect.
